# This is one part of a sample in which the strongest signals are shown more often than they occur.
# Experiments:
# Experiment in all cases: glycan array binding signal (z-score within array); higher = stronger binding
# Conditions in all cases: glycan notation: IUPAC condensed, linker removed
# [1] = target: Fuc(a1-2)Gal(b1-3)GalNAc(b1-3)Gal
# In short: (§1)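 Glycan array data came from 3228 arrays in the Consortium for Functional Glycomics database, and only arrays with an available protein sequence were kept. Glycan names were put into IUPAC-condensed notation, and columns mapping to the same glycan were averaged. The binding signal is a within-array Z-score, averaged across arrays of one protein sequence run at different concentrations or buffers and across linkers. A negative Z-score can be read as non-binding.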
# Fuc(a1-2)Gal(b1-3)GlcNAc = target: Fuc(a1-2)Gal(b1-3)GlcNAc
# In short: as §1
# [2] = target: Fuc(a1-2)Gal(b1-4)GlcNAc(b1-2)Man(a1-3)[Fuc(a1-2)Gal(b1-4)GlcNAc(b1-2)Man(a1-6)]Man(b1-4)GlcNAc(b1-4)[Fuc(a1-6)]GlcNAc
# In short: as §1
# [3] = target: Fuc(a1-2)Gal6S(b1-4)Glc6S
# In short: as §1
# [4] = target: Fuc(a1-2)[Gal(a1-3)]Gal(b1-3)GalNAc(b1-3)Gal(a1-4)Gal(b1-4)Glc
# In short: as §1
# [5] = target: Fuc(a1-2)[Gal(a1-3)]Gal(b1-4)[Fuc(a1-3)]Glc
# In short: as §1
# [6] = target: Fuc(a1-2)[GalNAc(a1-3)]Gal(b1-3)GlcNAc(b1-2)Man(a1-3)[Fuc(a1-2)[GalNAc(a1-3)]Gal(b1-3)GlcNAc(b1-2)Man(a1-6)]Man(b1-4)GlcNAc(b1-4)[Fuc(a1-6)]GlcNAc
# In short: as §1
# [7] = target: Fuc(a1-2)[GalNAc(a1-3)]Gal(b1-4)GlcNAc(b1-2)Man
# In short: as §1
# [8] = target: Fuc(a1-3)[Gal(b1-4)]Glc6S
# In short: as §1
# [9] = target: Fuc(a1-3)[Gal(b1-4)]GlcNAc(b1-2)Man(a1-3)[Fuc(a1-3)[Gal(b1-4)]GlcNAc(b1-2)Man(a1-6)]Man(b1-4)GlcNAc(b1-4)GlcNAc
# In short: as §1
# [10] = target: Fuc(a1-3)[Gal(b1-4)]GlcNAc(b1-2)Man(a1-3)[Fuc(a1-3)[Gal(b1-4)]GlcNAc(b1-2)Man(a1-6)]Man(b1-4)GlcNAc(b1-4)[Fuc(a1-6)]GlcNAc
# In short: as §1
# Gal(a1-3)Gal(b1-4)Glc = target: Gal(a1-3)Gal(b1-4)Glc
# In short: as §1
# Gal(a1-3)GalNAc = target: Gal(a1-3)GalNAc
# In short: as §1
# Gal(a1-4)Gal(b1-4)GlcNAc = target: Gal(a1-4)Gal(b1-4)GlcNAc
# In short: as §1
# Gal(b1-3)Gal = target: Gal(b1-3)Gal
# In short: as §1
# [11] = target: Gal(b1-3)GlcNAc(a1-3)Gal(b1-4)GlcNAc
# In short: as §1
# Gal(b1-3)GlcNAc(b1-2)Man = target: Gal(b1-3)GlcNAc(b1-2)Man
# In short: as §1
# [12] = target: Gal(b1-3)GlcNAc(b1-3)GalNAc
# In short: as §1
# [13] = target: Gal(b1-4)GalNAc(b1-3)[Fuc(a1-2)]Gal(b1-4)GlcNAc
# In short: as §1
# [14] = target: Gal(b1-4)GlcNAc(b1-2)Man(a1-3)[GlcNAc(b1-4)][Gal(b1-4)GlcNAc(b1-2)Man(a1-6)]Man(b1-4)GlcNAc(b1-4)GlcNAc
# In short: as §1
# [15] = target: Gal(b1-4)GlcNAc(b1-2)[Gal(b1-4)GlcNAc(b1-6)]Man(a1-6)[Gal(b1-4)GlcNAc(b1-2)Man(a1-3)]Man(b1-4)GlcNAc(b1-4)GlcNAc
# In short: as §1
# [16] = target: Gal(b1-4)GlcNAc(b1-3)Gal(b1-4)GlcNAc(b1-2)Man(a1-3)[Gal(b1-4)GlcNAc(b1-3)Gal(b1-4)GlcNAc(b1-2)Man(a1-6)]Man(b1-4)GlcNAc(b1-4)GlcNAc
# In short: as §1
# Gal(b1-6)Gal = target: Gal(b1-6)Gal
# In short: as §1
# Gal3S6S(b1-4)GlcNAc6S = target: Gal3S6S(b1-4)GlcNAc6S
# In short: as §1
# Gal4S(b1-4)GlcNAc = target: Gal4S(b1-4)GlcNAc
# In short: as §1
# [17] = target: GlcA3S(b1-3)Gal(b1-4)GlcNAc(b1-2)Man
# In short: as §1
# GlcNAc(b1-3)Gal = target: GlcNAc(b1-3)Gal
# In short: as §1
# [18] = target: GlcNAc(b1-3)Gal(b1-4)GlcNAc(b1-2)Man(a1-3)[GlcNAc(b1-3)Gal(b1-4)GlcNAc(b1-2)Man(a1-6)]Man(b1-4)GlcNAc(b1-4)[Fuc(a1-6)]GlcNAc
# In short: as §1
# [19] = target: GlcNAc(b1-3)Gal(b1-4)GlcNAc(b1-2)[GlcNAc(b1-3)Gal(b1-4)GlcNAc(b1-6)]Man(a1-6)[GlcNAc(b1-3)Gal(b1-4)GlcNAc(b1-2)Man(a1-3)]Man(b1-4)GlcNAc(b1-4)GlcNAc
# In short: as §1
# GlcNAc(b1-3)Man = target: GlcNAc(b1-3)Man
# In short: as §1
# [20] = target: GlcNAc(b1-3)[GlcNAc(b1-6)]Gal(b1-4)GlcNAc
# In short: as §1
# [21] = target: Man(a1-2)Man(a1-2)Man(a1-6)[Man(a1-3)]Man
# In short: as §1
# [22] = target: Man(a1-3)[Man(a1-6)]Man(a1-6)[Man(a1-3)]Man
# In short: as §1
# [23] = target: Neu5Ac(a2-3)Gal(b1-3)GlcNAc(b1-3)Gal(b1-4)GlcNAc
# In short: as §1
# [24] = target: Neu5Ac(a2-3)Gal(b1-3)GlcNAc(b1-4)Gal(b1-4)Glc
# In short: as §1
# [25] = target: Neu5Ac(a2-3)Gal(b1-3)[Fuc(a1-4)]GlcNAc(b1-3)Gal(b1-4)[Fuc(a1-3)]GlcNAc
# In short: as §1
# [26] = target: Neu5Ac(a2-3)Gal(b1-4)GlcNAc(b1-3)Gal
# In short: as §1
# [27] = target: Neu5Ac(a2-3)Gal(b1-4)GlcNAc(b1-3)Gal(b1-4)GlcNAc(b1-3)Gal(b1-4)GlcNAc(b1-2)Man(a1-3)[Neu5Ac(a2-3)Gal(b1-4)GlcNAc(b1-3)Gal(b1-4)GlcNAc(b1-3)Gal(b1-4)GlcNAc(b1-2)Man(a1-6)]GalNAc
# In short: as §1
# [28] = target: Neu5Ac(a2-3)Gal(b1-4)[Fuc(a1-3)]GlcNAc(b1-6)[Neu5Ac(a2-3)Gal(b1-3)]GalNAc
# In short: as §1
# [29] = target: Neu5Ac(a2-3)[GalNAc(b1-4)]Gal(b1-4)Glc
# In short: as §1
# [30] = target: Neu5Ac(a2-6)Gal(b1-4)GlcNAc(b1-3)Gal(b1-4)GlcNAc(b1-6)[Gal(b1-3)]GalNAc
# In short: as §1
# Neu5Ac(a2-8)Neu5Ac = target: Neu5Ac(a2-8)Neu5Ac
# In short: as §1
# [31] = target: Neu5Ac(a2-8)Neu5Ac(a2-3)Gal(b1-3)GalNAc(b1-4)[Neu5Ac(a2-3)]Gal(b1-4)Glc
# In short: as §1
# [32] = target: Neu5Ac(a2-8)Neu5Ac(a2-8)Neu5Ac(a2-3)Gal(b1-4)Glc
# In short: as §1
# [33] = target: Neu5Ac(a2-8)Neu5Gc(a2-3)Gal(b1-4)GlcNAc
# In short: as §1
# [34] = target: Neu5Gc(a2-8)Neu5Ac(a2-3)Gal(b1-4)GlcNAc
# In short: as §1
binder,measurement,setting,value
"Als1 (Candida albicans), P46590 (protein) KTITGVFDSFNSLTWSNAANYAFKGPGYPTWNAVLGWSLDGTSANPGDTFTLNMPCVFKYTTSQTSVDLTADGVKYATCQFYSGEEFTTFSTLTCTVNDALKSSIKAFGTVTLPIAFNVGGTGSSTDLEDSKCFTAGTNTVTFNDGDKDISIDVEFEKSTVDPSGYLYASRVMPSLNKVTTLFVAPQCENGYTSGTMGFSSSNGDVAIDCSNIHIGITKGLNDWNYPVSSESFSYTKTCTSNGIQIKYQNVPAGYRPFIDAYISATDVNQYTLAYTNDYTCAGSRLQSKPFTLRWTGYKNSDAGSNGIVIVATTRTVTDSTTAVTTLPFNPSVDKTKTIEILQPIPTTTITTSYVGVTTSYLTKTAPIGETATVIVDVPYHTTTTVTSEWTGTITTTTTRTNPTDSIDTVVVQVP",glycan array binding signal (z-score),[1],3.32
same,glycan array binding signal (z-score),Fuc(a1-2)Gal(b1-3)GlcNAc,-0.524
same,glycan array binding signal (z-score),[2],1.97
same,glycan array binding signal (z-score),[3],-0.25
same,glycan array binding signal (z-score),[4],-0.049
same,glycan array binding signal (z-score),[5],0.021
same,glycan array binding signal (z-score),[6],-0.413
same,glycan array binding signal (z-score),[7],-0.488
same,glycan array binding signal (z-score),[8],3.38
same,glycan array binding signal (z-score),[9],0.227
same,glycan array binding signal (z-score),[10],0.146
same,glycan array binding signal (z-score),Gal(a1-3)Gal(b1-4)Glc,-0.664
same,glycan array binding signal (z-score),Gal(a1-3)GalNAc,-0.407
same,glycan array binding signal (z-score),Gal(a1-4)Gal(b1-4)GlcNAc,-0.303
same,glycan array binding signal (z-score),Gal(b1-3)Gal,-0.458
same,glycan array binding signal (z-score),[11],-0.432
same,glycan array binding signal (z-score),Gal(b1-3)GlcNAc(b1-2)Man,0.092
same,glycan array binding signal (z-score),[12],-0.05
same,glycan array binding signal (z-score),[13],-0.644
same,glycan array binding signal (z-score),[14],8.37
same,glycan array binding signal (z-score),[15],7.7
same,glycan array binding signal (z-score),[16],4.19
same,glycan array binding signal (z-score),Gal(b1-6)Gal,-0.739
same,glycan array binding signal (z-score),Gal3S6S(b1-4)GlcNAc6S,3.22
same,glycan array binding signal (z-score),Gal4S(b1-4)GlcNAc,0.401
same,glycan array binding signal (z-score),[17],-0.192
same,glycan array binding signal (z-score),GlcNAc(b1-3)Gal,4.47
same,glycan array binding signal (z-score),[18],-0.201
same,glycan array binding signal (z-score),[19],4.37
same,glycan array binding signal (z-score),GlcNAc(b1-3)Man,-0.282
same,glycan array binding signal (z-score),[20],-0.361
same,glycan array binding signal (z-score),[21],-0.553
same,glycan array binding signal (z-score),[22],1.09
same,glycan array binding signal (z-score),[23],-0.473
same,glycan array binding signal (z-score),[24],4.25
same,glycan array binding signal (z-score),[25],-0.015
same,glycan array binding signal (z-score),[26],-0.274
same,glycan array binding signal (z-score),[27],3.84
same,glycan array binding signal (z-score),[28],2.16
same,glycan array binding signal (z-score),[29],-0.291
same,glycan array binding signal (z-score),[30],-0.05
same,glycan array binding signal (z-score),Neu5Ac(a2-8)Neu5Ac,-0.045
same,glycan array binding signal (z-score),[31],-0.627
same,glycan array binding signal (z-score),[32],-0.083
same,glycan array binding signal (z-score),[33],-0.049
same,glycan array binding signal (z-score),[34],4.63

# From the supplement of paper PMC8728848
